Whole data set: some 33,000 sequences, median “e-score” near -0.05, cut for the highest 2% near 0.38. What follows is part of a selection rich in the highest values, with near analogues and random picks from the rest.

The experiment has as its target T1, SIX1-Q177R homeodomain (human, UniProt Q15475 108-198, Q177R).
T1 sequence: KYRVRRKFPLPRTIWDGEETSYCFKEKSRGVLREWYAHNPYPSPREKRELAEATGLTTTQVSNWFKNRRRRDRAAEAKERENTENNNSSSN
As to the kind of experiment: universal protein binding microarray; Universal all-10-mer PBM (8x60K, AMADID 030236), 300 nM GST-tagged protein, Alexa Fluor 488 anti-GST; buffer, salt, pH and temperature not stated (as in Berger); high values mean tight binding. As to conditions: protein: ivt; tags: N-terminal GST; dsDNA, one strand shown. In a few lines: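 Homeodomains carrying a GST tag were produced by in vitro transcription/translation, then quantified by anti-GST western blot against a recombinant GST standard curve. Duplicate applications at 300 nM final concentration were made to universal 'all 10-mer' protein binding microarrays in 8×60K format. The Universal PBM Analysis Suite was used to express binding as 8-mer E-scores.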
As to CCCCATAG, the binding signal was determined as 0.209 ± 0.0311 E-score.
Then ACCAGGCA, with 0.151 ± 0.0134 E-score; and ACCCTTTC, with 0.194 ± 0.0513 E-score.
Then GGGTACTA, with 0.224 ± 0.00292 E-score; and ACCCGGTG, with 0.3599 ± 0.0016 E-score; and AGACGGTG, with 0.23 ± 0.0191 E-score.
As for GACGCCGC, the figure is 0.151 ± 0.0247 E-score.
With ACTAGCAC, the binding signal worked out at 0.194 ± 0.00984 E-score.
As for GCGTGCTA, the figure is 0.151 ± 0.031 E-score; as for CGGGGTAG, 0.221 ± 0.00415 E-score; as for CCCCCGTA, 0.155 ± 0.0244 E-score.
As for ACACCTGC, the figure is 0.4582 ± 0.00372 E-score; as for CGGACGAC, 0.152 ± 0.037 E-score.
Regarding CACACTTA, the binding signal amounted to 0.204 ± 0.00443 E-score.
In the case of ACACGGGC, the binding signal stood at 0.4237 ± 0.000962 E-score.
As for ACTGGTAC, the figure is 0.192 ± 0.00471 E-score; as for CGTGTCGA, 0.404 ± 0.0138 E-score; as for AGTGTACA, 0.418 ± 0.0292 E-score.
Regarding GGGTAACA, the binding signal amounted to 0.281 ± 0.0312 E-score.
As for ACTCCCCG, the binding signal turned out to be 0.191 ± 0.00694 E-score.
As for ATACCCAC, the figure is 0.196 ± 0.0233 E-score.
Then GTAAACAC, with 0.375 ± 0.00722 E-score; and CACACTGG, with 0.264 ± 0.0213 E-score; and ACACGGCC, with 0.3824 ± 0.0024 E-score.
In the case of CACCAGCG, the binding signal was determined as 0.22 ± 0.0046 E-score.
CACGCTGG: the binding signal was found to be 0.159 ± 0.00563 E-score.
As for CGCCGTAC, the figure is 0.178 ± 0.00701 E-score; as for AAGCGGTG, 0.214 ± 0.0624 E-score.
For the sequence CGGAGTTA, the binding signal worked out at 0.253 ± 0.0116 E-score.
On to GTATCCAA, for which the binding signal turned out to be 0.292 ± 0.0191 E-score.
Regarding GTAACACA, the binding signal worked out at 0.223 ± 0.0443 E-score.
Then AGACACGC, with 0.346 ± 0.00786 E-score; and CCAGCTGG, with 0.263 ± 0.0674 E-score.
Then CACCCTTC, with 0.31 ± 0.0119 E-score.
Then CACGAGCA, with 0.242 ± 0.0191 E-score.
For the sequence ACTATCGA, the binding signal is 0.156 ± 0.0186 E-score.
As for GCAAACAC, the figure is 0.351 ± 0.00619 E-score; as for CTACTCCA, 0.242 ± 0.00788 E-score; as for CCACTCGC, 0.222 ± 0.00987 E-score.
As for AAGTAATC, the figure is 0.163 ± 0.0142 E-score; as for CGTGTCAA, 0.409 ± 0.00885 E-score; as for ACACCCAA, 0.4542 ± 0.000742 E-score.
Consider ATCGGGCA, for which the binding signal was found to be 0.195 ± 0.0164 E-score.
Regarding CATACACA, the binding signal is 0.205 ± 0.0341 E-score.
As for GCTACCAC, the figure is 0.181 ± 0.00856 E-score.
Turning to ATAAGGTG, the binding signal was 0.217 ± 0.0216 E-score.
As to ACCCCTTG, the binding signal is 0.237 ± 0.00827 E-score.
Then AGGGATAC, with 0.165 ± 0.0372 E-score; and CACTGTGA, with 0.177 ± 0.00305 E-score; and GCGTGTCA, with 0.4332 ± 0.000573 E-score.
Turning to CACCACGA, the binding signal turned out to be 0.28 ± 0.0196 E-score.
Then GACACCAA, with 0.475 ± 0.00758 E-score.
On to GCTGAACA, for which the binding signal is 0.169 ± 0.0308 E-score.
As for ACACGAGG, the figure is 0.3796 ± 0.00182 E-score; as for CGGGTATC, 0.374 ± 0.0147 E-score.
For the sequence CCCCGACG, the binding signal was determined as 0.162 ± 0.0371 E-score.
As for ACACAAAT, the binding signal is 0.167 ± 0.0837 E-score.
With CACGGATG, the binding signal was 0.155 ± 0.0314 E-score.
As to CGTCACAC, the binding signal worked out at 0.288 ± 0.0273 E-score.
On to GGTATCAA, for which the binding signal amounted to 0.325 ± 0.0148 E-score.
Then CACACATA, with 0.15 ± 0.0738 E-score; and CCCCGCCC, with 0.223 ± 0.0451 E-score.
For AGACACCT, the binding signal was 0.4528 ± 0.0033 E-score.
Then AATTGGTG, with 0.221 ± 0.00776 E-score; and ACCCGGTA, with 0.236 ± 0.00419 E-score.
On to ACAAGGGG, for which the binding signal is 0.185 ± 0.0199 E-score.
As for ATAGCGTG, the figure is 0.159 ± 0.0173 E-score.
As for AGTGTGTA, the figure is 0.285 ± 0.00827 E-score; as for ACGTGTAA, 0.413 ± 0.0225 E-score; as for AGTGTAGG, 0.411 ± 0.00742 E-score.
Consider CCACACGA, for which the binding signal turned out to be 0.234 ± 0.0111 E-score.
Then CACCGCGA, with 0.238 ± 0.0133 E-score; and GTTCGGTA, with 0.156 ± 0.0218 E-score; and AGGGGTTC, with 0.193 ± 0.0251 E-score.
TCACAACA: the binding signal was determined as 0.195 ± 0.0326 E-score.
Then ACTACACT, with 0.431 ± 0.0136 E-score; and GACACGTC, with 0.381 ± 0.00585 E-score.
Then GACCACAC, with 0.269 ± 0.0108 E-score; and CCCCGACC, with 0.15745 ± 0.000156 E-score.
Then CACCAATA, with 0.276 ± 0.0342 E-score; and AGTGTGGG, with 0.192 ± 0.0212 E-score.
As to CACCCACC, the binding signal turned out to be 0.252 ± 0.0101 E-score.
As for ACACAATG, the figure is 0.164 ± 0.079 E-score; as for AATAGGTG, 0.207 ± 0.0434 E-score.
Then CGTGTGGA, with 0.159 ± 0.00165 E-score; and GAGTCAGA, with 0.21 ± 0.0213 E-score; and CTAGACCC, with 0.184 ± 0.00755 E-score.
For the sequence CACTTGAA, the binding signal is 0.202 ± 0.00417 E-score.
As for ACCCAGGG, the figure is 0.201 ± 0.0184 E-score; as for GTGTCAAC, 0.443 ± 0.00646 E-score; as for GGATCCGA, 0.217 ± 0.0131 E-score.
As for GTGTCACA, the figure is 0.462 ± 0.00507 E-score; as for ACCCCCGC, 0.318 ± 0.046 E-score.
Then CCTCAACA, with 0.204 ± 0.0178 E-score; and GGATCATA, with 0.184 ± 0.0113 E-score; and ATACTCCC, with 0.162 ± 0.0435 E-score.
For the sequence ACCCCGAC, the binding signal came out at 0.265 ± 0.018 E-score.
Then AGACACCC, with 0.469 ± 0.00936 E-score.
As for GAACACCC, the figure is 0.4707 ± 0.00185 E-score.
Then GGTGTCTA, with 0.468 ± 0.0105 E-score; and CGATCCCC, with 0.303 ± 0.0313 E-score; and CGGGTCAA, with 0.2 ± 0.04 E-score.
Turning to CCAGCACC, the binding signal was found to be 0.153 ± 0.0163 E-score.
Then CCGTGTGA, with 0.299 ± 0.0309 E-score; and GGTGTACA, with 0.4817 ± 0.00156 E-score.
In the case of GCGGATAA, the binding signal came to 0.162 ± 0.0348 E-score.
As for CCAGGATA, the figure is 0.2169 ± 0.00146 E-score; as for GTATACAC, 0.411 ± 0.00685 E-score; as for AGATACAC, 0.424 ± 0.0151 E-score.
GACCCCAC: the binding signal came to 0.2185 ± 0.00167 E-score.
Then ACCACACA, with 0.196 ± 0.00984 E-score.
Then CGTGACTC, with 0.207 ± 0.00528 E-score; and CGATCCAC, with 0.2384 ± 0.00175 E-score; and AACAGTGT, with 0.323 ± 0.0244 E-score.
ACTCCCGA: the binding signal came to 0.172 ± 0.0235 E-score.
As for ACACACAA, the figure is 0.244 ± 0.0667 E-score; as for AAGTGTTG, 0.289 ± 0.02 E-score.
As for CTGATACA, the figure is 0.24 ± 0.00405 E-score; as for CCCGCTGA, 0.159 ± 0.0401 E-score.
On to CGAGACAC, for which the binding signal was determined as 0.389 ± 0.0103 E-score.
In the case of ATCCCCCG, the binding signal was 0.266 ± 0.0176 E-score.
As for GTGAAATA, the figure is 0.172 ± 0.00835 E-score.
As to CGGGGGTA, the binding signal was 0.315 ± 0.029 E-score.
As for AGGTGACT, the figure is 0.165 ± 0.006 E-score.
Then GGACACCC, with 0.48 ± 0.00768 E-score; and CAGTGTAC, with 0.4035 ± 0.00271 E-score; and GAGTGACA, with 0.242 ± 0.00566 E-score.
For AGTGTTAG, the binding signal came out at 0.394 ± 0.00412 E-score.
As for CCACCCCC, the binding signal turned out to be 0.209 ± 0.0542 E-score.
Turning to GATAACCC, the binding signal was 0.19 ± 0.0215 E-score.
As for GGTGCTTA, the figure is 0.234 ± 0.00599 E-score; as for CGGTGATC, 0.163 ± 0.0497 E-score.
Then CACCCTGA, with 0.339 ± 0.0238 E-score; and CTACACCC, with 0.4824 ± 0.00332 E-score.
As for CACTCGGG, the figure is 0.225 ± 0.016 E-score; as for CTTTGCAC, 0.16 ± 0.0373 E-score; as for CCTACTCC, 0.179 ± 0.0115 E-score.
In the case of CTAGACAC, the binding signal is 0.393 ± 0.0124 E-score.
As for ACACTAGC, the figure is 0.364 ± 0.0183 E-score; as for TGGACACA, 0.252 ± 0.0644 E-score; as for CAAACCCC, 0.197 ± 0.0505 E-score.
As for ACACACCC, the figure is 0.39 ± 0.0201 E-score.
Then ACTTCGTG, with 0.238 ± 0.000686 E-score; and AAACACGA, with 0.324 ± 0.0263 E-score; and CGTGTAAA, with 0.435 ± 0.0253 E-score.
On to ACACAGCC, for which the binding signal turned out to be 0.164 ± 0.059 E-score.
As for ACTACTCC, the figure is 0.163 ± 0.045 E-score; as for TACACTCA, 0.402 ± 0.0151 E-score; as for GGTGTTTA, 0.4563 ± 0.00286 E-score.
Then GGGAGTCA, with 0.221 ± 0.0066 E-score; and CATGACAC, with 0.4733 ± 0.00427 E-score; and CACCTCGG, with 0.269 ± 0.00615 E-score.
Then CTTGTGTA, with 0.154 ± 0.0563 E-score.
Consider ATGGCCGA, for which the binding signal is 0.155 ± 0.00984 E-score.
As for GGGCGACA, the binding signal was determined as 0.156 ± 0.0211 E-score.
As for GTGCTCTA, the binding signal stood at 0.221 ± 0.0342 E-score.
Take GAGTATCA: the binding signal was 0.228 ± 0.0455 E-score.
Consider CATACCCC, for which the binding signal turned out to be 0.205 ± 0.0264 E-score.
Consider CGACACAG, for which the binding signal is 0.251 ± 0.0668 E-score.
For the sequence AGAGGTGC, the binding signal was 0.19 ± 0.0288 E-score.
Then CCGTGTGC, with 0.215 ± 0.0507 E-score; and CCCCACTC, with 0.18 ± 0.00661 E-score; and CACCCCTG, with 0.351 ± 0.0108 E-score.
For TACACCCA, the binding signal was found to be 0.4707 ± 0.00252 E-score.
ACGTGTGA: the binding signal is 0.293 ± 0.00636 E-score.
Then AGTCACAC, with 0.326 ± 0.0101 E-score.
Consider CGCCGCAC, for which the binding signal came out at 0.151 ± 0.00857 E-score.
Then CGTGTAAG, with 0.428 ± 0.0306 E-score; and ACGCGTCC, with 0.174 ± 0.00808 E-score.
GACGATAC: the binding signal stood at 0.205 ± 0.0214 E-score.
As to ACCCCCGG, the binding signal was found to be 0.305 ± 0.0423 E-score.
Then AAAAGGTG, with 0.195 ± 0.0717 E-score.

The values above are taken from paper PMC10668032, “Altered binding affinity of SIX1-Q177R correlates with enhanced WNT5A and WNT pathway effector expression in Wilms tumor”.
